Test results reported in PubChem BioAssay (EPA / NIEHS).
“And” between values parts separate entries of the source, which are not always exact repeats. Identical values can stand only once. Inconclusive results are not listed. Some structures have more than one record in an assay (separate samples or runs), and their calls can disagree. The source made the active and inactive calls. Rule for the calls, unless noted: active = hit-call score of the fitted dose curve at least 0.9, where 1 is the maximum; inconclusive = response in the unintended direction; inactive = score below 0.9.

Experiments:
[1] = ATG_M_61_CIS: Attagene CIS-FACTORIAL HepG2 Assay for M61 Transcription Factor (Internal Marker) (AID 2282937; active = hit-call score of the fitted dose curve at least 0.9, where 1 is the maximum; inactive = score below 0.9); details: HepG2 Attagene CIS-FACTORIAL M61 internal marker reporter; actives raise or lower the signal
Method in brief: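 Cells were transfected with reporter units under cis-regulatory promoters, treated with chemicals for 24 h, then lysed for RNA. Reporter transcripts were quantified by RT-PCR and capillary electrophoresis, and activity was fitted bidirectionally against DMSO.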

[2] = ATG_GRE_CIS: Attagene CIS-FACTORIAL HepG2 Assay for human Glucocorticoid Response Elements (GRE) (AID 2282947; active = hit-call score of the fitted dose curve at least 0.9, where 1 is the maximum; inactive = score below 0.9); details: HepG2 GRE cis-reporter, Attagene multiplex mRNA; actives raise or lower the signal
Method in brief: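 Fluorescence intensity of reporter-specific cDNA fragments, separated by capillary electrophoresis, provides the signal. Constructs carry cis-regulating promoters in transiently transfected HepG2 liver cells; 24 h incubation; fitting is bidirectional against DMSO.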

[3] = ATG_ISRE_CIS: Attagene CIS-FACTORIAL HepG2 Assay for human Interferon Regulatory Factor 1 (IRF1) binding to an Interferon-Stimulated Response Element (ISRE) (AID 2282948; active = hit-call score of the fitted dose curve at least 0.9, where 1 is the maximum; inactive = score below 0.9); details: HepG2 ISRE cis-reporter (Attagene), mRNA transcription readout; actives raise or lower the signal
Method in brief: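 Read-out: fluorescent RT-PCR products resolved by capillary electrophoresis, reporting endogenous transcription factor activity via ISRE-driven reporter mRNA in transfected HepG2 cells dosed for 24 h; gain or loss fitted relative to DMSO.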

[4] = molecular target: Heat shock factor protein 1 (Homo sapiens) (UniProt Q00613); test: ATG_HSE_CIS: Attagene CIS-FACTORIAL HepG2 Assay for human Heat Shock Transcription Factor 1 (HSE) (AID 2282953; active = hit-call score of the fitted dose curve at least 0.9, where 1 is the maximum; inactive = score below 0.9); details: HepG2 HSE cis-reporter, Attagene RNA transcription; actives raise or lower the signal
Sequence of Heat shock factor protein 1 (Homo sapiens) (Q00613 whole entry, looked up, the tested form may be a part): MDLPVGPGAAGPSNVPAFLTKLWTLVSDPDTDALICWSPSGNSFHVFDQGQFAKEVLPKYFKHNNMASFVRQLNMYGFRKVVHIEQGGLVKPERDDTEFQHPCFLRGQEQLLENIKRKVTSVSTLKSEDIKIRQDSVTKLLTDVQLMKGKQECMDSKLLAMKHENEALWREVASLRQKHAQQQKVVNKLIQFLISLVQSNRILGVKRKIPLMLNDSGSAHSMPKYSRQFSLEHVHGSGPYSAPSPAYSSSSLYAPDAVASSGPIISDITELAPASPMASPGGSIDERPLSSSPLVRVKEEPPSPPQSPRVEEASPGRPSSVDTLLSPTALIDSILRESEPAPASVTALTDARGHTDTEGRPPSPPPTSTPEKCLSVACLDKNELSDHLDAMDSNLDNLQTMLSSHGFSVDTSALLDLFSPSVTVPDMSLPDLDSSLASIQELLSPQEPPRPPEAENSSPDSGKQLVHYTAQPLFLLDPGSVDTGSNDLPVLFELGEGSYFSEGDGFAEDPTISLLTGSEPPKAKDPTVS
Method in brief: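 Endogenous transcription factor activity captured via cis-promoter reporter units transfected into HepG2; treatment lasted 24 h. Fluorescence intensity of reporter fragments analysed with bidirectional curve fitting, DMSO baseline.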

[5] = molecular target: Transcription factor Sp1 (Homo sapiens) (UniProt P08047); test: ATG_Sp1_CIS: Attagene CIS-FACTORIAL HepG2 Assay for human Specificity Protein 1 (Sp1) (AID 2282961; active = hit-call score of the fitted dose curve at least 0.9, where 1 is the maximum; inactive = score below 0.9); details: HepG2 Sp1 cis-reporter transcription, actives raise or lower the signal
Sequence of Transcription factor Sp1 (Homo sapiens) (P08047 whole entry, looked up): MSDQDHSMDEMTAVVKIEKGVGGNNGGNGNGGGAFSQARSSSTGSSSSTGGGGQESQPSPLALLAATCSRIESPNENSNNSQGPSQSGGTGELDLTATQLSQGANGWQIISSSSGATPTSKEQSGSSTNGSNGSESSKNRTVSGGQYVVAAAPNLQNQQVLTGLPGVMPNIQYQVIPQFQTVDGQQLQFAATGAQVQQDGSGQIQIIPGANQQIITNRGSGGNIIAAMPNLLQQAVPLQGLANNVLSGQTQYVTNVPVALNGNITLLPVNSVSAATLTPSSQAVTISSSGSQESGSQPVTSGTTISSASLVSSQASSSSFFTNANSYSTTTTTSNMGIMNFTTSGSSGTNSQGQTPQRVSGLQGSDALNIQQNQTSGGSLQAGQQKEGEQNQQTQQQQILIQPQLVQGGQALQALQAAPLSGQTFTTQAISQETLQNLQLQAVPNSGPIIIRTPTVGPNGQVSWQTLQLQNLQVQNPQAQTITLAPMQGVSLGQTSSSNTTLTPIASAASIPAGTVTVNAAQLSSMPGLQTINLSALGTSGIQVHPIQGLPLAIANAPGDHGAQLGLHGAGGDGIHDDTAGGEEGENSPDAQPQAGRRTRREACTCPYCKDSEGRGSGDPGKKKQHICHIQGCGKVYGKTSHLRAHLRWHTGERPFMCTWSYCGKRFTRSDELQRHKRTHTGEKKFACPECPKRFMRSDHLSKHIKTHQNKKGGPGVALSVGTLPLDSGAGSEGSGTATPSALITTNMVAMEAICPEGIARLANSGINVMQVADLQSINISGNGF
Method in brief: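 Endogenous Sp1 activity was gauged in human liver HepG2 cells bearing transfected reporter units under a cis-regulating promoter. After 24 h dosing, reporter mRNA was quantified by RT-PCR with capillary electrophoresis, and activity fitted bidirectionally versus DMSO.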

[6] = molecular target: Nuclear respiratory factor 1 (Homo sapiens) (UniProt Q16656); test: ATG_NRF1_CIS: Attagene CIS-FACTORIAL HepG2 Assay for human Nuclear Respiratory Factor 1 (NRF1) Orphan Gene (AID 2282987; active = hit-call score of the fitted dose curve at least 0.9, where 1 is the maximum; inactive = score below 0.9); details: HepG2 NRF1 cis-element reporter, Attagene multiplex; actives raise or lower the signal
Sequence of Nuclear respiratory factor 1 (Homo sapiens) (Q16656 whole entry, looked up, the tested form may be a part): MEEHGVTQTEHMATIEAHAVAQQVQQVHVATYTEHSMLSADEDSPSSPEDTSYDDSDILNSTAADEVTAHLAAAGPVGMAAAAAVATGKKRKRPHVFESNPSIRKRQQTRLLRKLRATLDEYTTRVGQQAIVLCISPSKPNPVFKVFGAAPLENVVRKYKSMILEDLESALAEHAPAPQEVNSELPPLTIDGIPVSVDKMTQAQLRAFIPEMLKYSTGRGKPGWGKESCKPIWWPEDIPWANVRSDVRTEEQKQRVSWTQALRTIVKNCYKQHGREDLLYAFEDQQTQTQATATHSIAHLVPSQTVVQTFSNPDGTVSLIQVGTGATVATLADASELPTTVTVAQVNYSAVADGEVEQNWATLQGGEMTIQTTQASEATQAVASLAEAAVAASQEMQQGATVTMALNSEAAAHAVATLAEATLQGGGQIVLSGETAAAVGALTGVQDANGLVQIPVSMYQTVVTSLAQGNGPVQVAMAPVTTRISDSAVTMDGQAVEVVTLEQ
Method in brief: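 Fluorescence intensity of labelled reporter cDNA fragments, resolved by capillary electrophoresis, served as readout for NRF1 cis-element activity. Transiently transfected HepG2 cells were dosed for 24 hours; activity in either direction was fitted against DMSO negative control.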

[7] = molecular target: Cellular tumor antigen p53 (Homo sapiens) (UniProt P04637); test: ATG_p53_CIS: Attagene CIS-FACTORIAL HepG2 Assay for human p53 Transcription Factor (AID 2282994; active = hit-call score of the fitted dose curve at least 0.9, where 1 is the maximum; inactive = score below 0.9); details: HepG2 p53 cis-element reporter, Attagene mRNA; actives raise or lower the signal
Sequence of Cellular tumor antigen p53 (Homo sapiens) (P04637 whole entry, looked up): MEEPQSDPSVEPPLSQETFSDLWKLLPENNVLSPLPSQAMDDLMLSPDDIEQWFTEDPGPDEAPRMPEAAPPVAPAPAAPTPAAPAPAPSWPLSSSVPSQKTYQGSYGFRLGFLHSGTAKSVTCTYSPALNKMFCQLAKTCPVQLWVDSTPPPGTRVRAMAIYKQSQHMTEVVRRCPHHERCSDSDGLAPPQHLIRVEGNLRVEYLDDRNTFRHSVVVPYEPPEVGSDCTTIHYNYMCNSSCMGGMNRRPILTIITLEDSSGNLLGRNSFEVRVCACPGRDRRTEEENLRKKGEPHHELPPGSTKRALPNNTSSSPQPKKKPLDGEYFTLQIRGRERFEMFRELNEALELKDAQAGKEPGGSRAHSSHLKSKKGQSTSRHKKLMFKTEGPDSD
Method in brief: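 Read-out: reporter mRNA by RT-PCR plus capillary electrophoresis with fluorescence detection. Human HepG2 liver cells carried transfected multi-reporter cis-element constructs, dosed 24 h. Gain or loss of signal fitted bidirectionally against DMSO control.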

[8] = ATG_Ets_CIS: Attagene CIS-FACTORIAL HepG2 Assay for human Erythroblast Transformation Specific (ETS) (AID 2282941; active = hit-call score of the fitted dose curve at least 0.9, where 1 is the maximum; inactive = score below 0.9); details: HepG2 ETS cis-reporter transcription, actives raise or lower the signal
Method in brief: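 RT-PCR/capillary electrophoresis fluorescence read-out of reporter mRNA; HepG2 transient multi-reporter transfection; 24 h compound exposure; gain or loss of signal fitted bidirectionally relative to DMSO.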

[9] = molecular target: Hepatocyte nuclear factor 3-beta (Homo sapiens) (UniProt Q9Y261); test: ATG_FoxA2_CIS: Attagene CIS-FACTORIAL HepG2 Assay for human Forkhead box A2 (FOXA2) (AID 2282942; active = hit-call score of the fitted dose curve at least 0.9, where 1 is the maximum; inactive = score below 0.9); details: HepG2 cis-reporter transcription factor activity, 24 h; actives raise or lower the signal
Sequence of Hepatocyte nuclear factor 3-beta (Homo sapiens) (Q9Y261 whole entry, looked up): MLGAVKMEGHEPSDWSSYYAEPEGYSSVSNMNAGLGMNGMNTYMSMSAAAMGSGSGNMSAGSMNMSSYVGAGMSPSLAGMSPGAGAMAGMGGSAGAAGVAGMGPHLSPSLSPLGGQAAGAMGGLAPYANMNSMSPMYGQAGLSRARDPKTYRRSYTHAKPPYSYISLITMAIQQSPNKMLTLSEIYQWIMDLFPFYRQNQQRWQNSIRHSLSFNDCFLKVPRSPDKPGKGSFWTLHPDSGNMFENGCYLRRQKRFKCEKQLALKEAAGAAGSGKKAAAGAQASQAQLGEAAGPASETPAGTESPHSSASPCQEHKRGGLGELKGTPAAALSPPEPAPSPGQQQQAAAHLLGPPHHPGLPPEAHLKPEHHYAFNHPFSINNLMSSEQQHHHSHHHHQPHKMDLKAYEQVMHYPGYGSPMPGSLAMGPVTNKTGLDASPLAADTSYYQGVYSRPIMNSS
Method in brief: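 Endogenous transcription factor activity was read in HepG2 cells carrying transiently transfected cis-promoter reporter units. After 24 h dosing, reporter mRNA was quantified by RT-PCR and capillary electrophoresis, and values fitted bidirectionally versus DMSO.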

[10] = molecular target: Hepatocyte nuclear factor 6 (Homo sapiens) (UniProt Q9UBC0); test: ATG_HNF6_CIS: Attagene CIS-FACTORIAL HepG2 Assay for human Hepatocyte Nuclear Factor 6 (HNF6) (AID 2282952; active = hit-call score of the fitted dose curve at least 0.9, where 1 is the maximum; inactive = score below 0.9); details: HepG2 Attagene cis-factorial HNF6 reporter transcription; actives raise or lower the signal
Sequence of Hepatocyte nuclear factor 6 (Homo sapiens) (Q9UBC0 whole entry, looked up, the tested form may be a part): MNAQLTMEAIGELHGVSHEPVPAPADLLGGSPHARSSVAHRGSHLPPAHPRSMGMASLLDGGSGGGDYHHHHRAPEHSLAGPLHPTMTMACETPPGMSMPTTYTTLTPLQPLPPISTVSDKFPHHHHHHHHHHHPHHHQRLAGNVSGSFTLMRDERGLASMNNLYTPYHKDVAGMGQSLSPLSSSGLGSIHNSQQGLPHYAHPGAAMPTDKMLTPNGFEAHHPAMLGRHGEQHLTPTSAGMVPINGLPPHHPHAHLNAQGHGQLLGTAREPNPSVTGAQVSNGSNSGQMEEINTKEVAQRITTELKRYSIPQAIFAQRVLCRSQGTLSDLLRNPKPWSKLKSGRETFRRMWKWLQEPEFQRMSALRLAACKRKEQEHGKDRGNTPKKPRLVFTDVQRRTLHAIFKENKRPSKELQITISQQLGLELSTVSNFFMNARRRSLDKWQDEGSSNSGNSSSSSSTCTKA
Method in brief: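 Using cis-element reporters in HepG2 liver cells, the assay tracks endogenous factor-driven transcription 24 h post-dosing. Signal comes from 6-FAM-labelled, HpaI-digested RT-PCR fragments, with gain or loss scored against DMSO.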

[11] = ATG_PXRE_CIS: Attagene CIS-FACTORIAL HepG2 Assay for human Pregnane X Receptor Element (PXRE) (AID 2282957; active = hit-call score of the fitted dose curve at least 0.9, where 1 is the maximum; inactive = score below 0.9); details: HepG2 Attagene CIS-FACTORIAL PXRE reporter, mRNA; actives raise or lower the signal
Method in brief: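 Using HepG2 transfected with multiple reporter transcription units, endogenous factor-driven transcription was scored as reporter mRNA after 24 h exposure.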

[12] = ATG_SREBP_CIS: Attagene CIS-FACTORIAL HepG2 Assay for human Sterol Regulatory Element Binding (SREBP) (AID 2282962; active = hit-call score of the fitted dose curve at least 0.9, where 1 is the maximum; inactive = score below 0.9); details: HepG2 Attagene cis-factorial SREBP reporter, mRNA; actives raise or lower the signal
Method in brief: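 Readout: fluorescent reporter-transcript peaks resolved by capillary electrophoresis after RT-PCR. Cells were human HepG2 carrying transfected cis-promoter reporter constructs, dosed for 24 h. Gain or loss of signal was fitted against DMSO controls.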

[13] = TOX21_p53_BLA_p2_viability: Viability Assessment in the Tox21 HCT-116 p53 Agonism Beta-lactamase Assay, Phase 2 (AID 2283591);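 note: compound exposure lasted 16 h at 37 °C; actives lower the ATP signal meaning cytotoxicity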
Method in brief: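 HCT116 p53-bla cells, 4000/well, dosed after 5 h plating (217-fold dilution of DMSO stocks) and incubated 16 h at 37C. Viability taken as cellular ATP by CellTiter-Glo luminescence after 30 min RT; signal loss marks cytotoxicity.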

[14] = molecular target: Cellular tumor antigen p53 (Homo sapiens) (UniProt P04637); test: TOX21_p53_BLA_p2_ratio: Tox21 HCT-116 p53 Agonism Beta-lactamase Assay, Ratio, Phase 2 (AID 2283592)
Method in brief: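 Plated HCT116 p53-bla cells (4000/well) received compound after 5 h, then 16 h at 37C/5% CO2. CCF4-AM added, 2 h RT. Ratio of 460 to 530 nm emission taken as the p53 reporter signal.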

[15] = TOX21_p53_BLA_p3_viability: Viability Assessment in the Tox21 HCT-116 p53 Agonism Beta-lactamase Assay, Phase 3 (AID 2283593);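 note: cells exposed to compound for 16 h before reading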
Method in brief: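 HCT116 cells, 4000/well, dosed 5 h after plating by pin transfer (217-fold dilution from DMSO stock) and incubated 16 h at 37C, 5% CO2. Viability read as ATP luminescence with CellTiter-Glo after 30 min at room temperature.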

[16] = molecular target: Cellular tumor antigen p53 (Homo sapiens) (UniProt P04637); test: TOX21_p53_BLA_p3_ratio: Tox21 HCT-116 p53 Agonism Beta-lactamase Assay, Ratio, Phase 3 (AID 2283596)
Method in brief: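 Cells were seeded at 4000/well, rested 5 h at 37C, then dosed with DMSO compound solutions (217-fold dilution) for 16 h. CCF4-AM substrate was loaded for 2 h at room temperature, and the 460/530 nm emission ratio was fitted for gain of signal versus DMSO.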

[17] = TOX21_p53_BLA_p4_viability: Viability Assessment in the Tox21 HCT-116 p53 Agonism Beta-lactamase Assay, Phase 4 (AID 2283597);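 note: hits lower the luminescence signal meaning cytotoxicity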
Method in brief: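 Readout: ATP luminescence (CellTiter-Glo), measured 30 min after reagent addition at RT. The reagent followed a 2 h CCF4-AM incubation, and the cells had been exposed to compound for 16 h at 37C.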

[18] = molecular target: Cellular tumor antigen p53 (Homo sapiens) (UniProt P04637); test: TOX21_p53_BLA_p5_ratio: Tox21 HCT-116 p53 Agonism Beta-lactamase Assay, Ratio, Phase 5 (AID 2283599)
Method in brief: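 HCT-116 p53-bla cells (4000/well) plated 5 h, dosed with compound (217-fold DMSO dilution) for 16 h at 37 C; CCF4-AM substrate 2 h at room temperature. Activity is the 460/530 nm emission ratio (405 nm excitation), fitted in gain-of-signal direction versus DMSO.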

[19] = TOX21_p53_BLA_p5_viability: Viability Assessment in the Tox21 HCT-116 p53 Agonism Beta-lactamase Assay, Phase 5 (AID 2283600)
Method in brief: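 Workflow: seed 4000 cells per well, wait 5 h, add compounds (DMSO, 217-fold dilution), incubate 16 h, load CCF4-AM 2 h, add CellTiter-Glo, read luminescence after 30 min.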

[20] = molecular target: Cellular tumor antigen p53 (Homo sapiens) (UniProt P04637); test: TOX21_p53_BLA_p4_ratio: Tox21 HCT-116 p53 Agonism Beta-lactamase Assay, Ratio, Phase 4 (AID 2283601)
Method in brief: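 HCT-116 p53 beta-lactamase reporter cells (4000/well) preincubated 5 h, then compound (217-fold dilution of DMSO stock) for 16 h at 37C. CCF4-AM substrate added 2 h at room temperature; 460/530 nm emission ratio fitted upward versus DMSO.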

Measured: AC50

O=C(C1CCCCC1)N1CC(=O)N2CCc3ccccc3C2C1 (centres undefined)
inactive: [1] | [2] | [3] | [4] | [5] | [6] | [7]

CCOC(=O)c1ccccc1
inactive: [9] | [10] | [4] | [12] | [6] | [7] | [13] | [14] | [15] | [16] | [17] | [18]
active: [8] 180 µM | [2] 61.9 µM | [3] 167 µM | [11] 100 µM | [5] 28 µM

COc1ccc(C(=O)c2ccccc2O)c(O)c1
inactive: [14] | [16] | [17] | [18] | [19] | [20]

CCCCCCCCCCCCSC#N
inactive: [14] | [15] | [16] | [17]

CC(=O)CC(=O)OC(C)(C)C
inactive: [13] | [14] | [15] | [16] | [17] | [18] | [20]

CC(=O)OC(C)(C)Cc1ccccc1
inactive: [8] | [9] | [3] | [10] | [4] | [11] | [5] | [12] | [6] | [7] | [13] | [14] | [15] | [16] | [19] | [20]

Nc1nc(N)c2nc(-c3ccccc3)c(N)nc2n1
inactive: [13] | [14] | [15] | [16] | [17] | [19]
active: [13] 85.6 µM | [14] 32.3 µM and 16.7 µM | [16] 33.5 µM | [18] 17.5 µM and 38.9 µM and 28 µM | [20] 26.9 µM and 21.1 µM and 29.1 µM

CCCCC(CC)COC(=O)C=Cc1ccc(OC)cc1 (centres undefined)
inactive: [13] | [14] | [15] | [16] | [17] | [18] | [19]

Cc1c(C(N)=O)cc([N+](=O)[O-])cc1[N+](=O)[O-]
inactive: [13] | [16] | [17] | [19] | [20]

C1CN(CCOCCN2CCOCC2)CCO1
inactive: [13] | [16]

CCCCC(CC)COC(=O)CS (centres undefined)
active: [11] 13.1 µM
inactive: [1] | [8] | [9] | [2] | [3] | [10] | [4] | [5] | [12] | [6] | [7] | [13] | [14] | [15] | [16] | [17] | [20]

O=[N+]([O-])c1cc[n+]([O-])cc1
inactive: [13] | [14] | [15] | [17] | [18] | [19] | [20]

Nc1nnc(-c2ccc([N+](=O)[O-])o2)o1
active: [14] 85.7 µM | [20] 70.1 µM
inactive: [1] | [8] | [9] | [2] | [3] | [10] | [4] | [6] | [7] | [13] | [15] | [16] | [17] | [18] | [19]
